Bioassay records (PubChem BioAssay)
Compounds with a hit are over-represented: about 2.5% of the library has one in this group of screens.
POLK inh: blocks human DNA polymerase kappa activity | Q9UBT6 | AID 588579 | actives 0.53% (n = 400,000) | Potency, µM (titrated, usually from 107 µM), without a hit: at the highest dose activity, negative = inhibition, most hits filed as inhibitors | purified Pol kappa, fluorescent DNA synthesis assay, 10 min; further: on the % scale 0 is the no-effect control and ±100 the full control effect
Target sequence (Q9UBT6 whole entry, looked up): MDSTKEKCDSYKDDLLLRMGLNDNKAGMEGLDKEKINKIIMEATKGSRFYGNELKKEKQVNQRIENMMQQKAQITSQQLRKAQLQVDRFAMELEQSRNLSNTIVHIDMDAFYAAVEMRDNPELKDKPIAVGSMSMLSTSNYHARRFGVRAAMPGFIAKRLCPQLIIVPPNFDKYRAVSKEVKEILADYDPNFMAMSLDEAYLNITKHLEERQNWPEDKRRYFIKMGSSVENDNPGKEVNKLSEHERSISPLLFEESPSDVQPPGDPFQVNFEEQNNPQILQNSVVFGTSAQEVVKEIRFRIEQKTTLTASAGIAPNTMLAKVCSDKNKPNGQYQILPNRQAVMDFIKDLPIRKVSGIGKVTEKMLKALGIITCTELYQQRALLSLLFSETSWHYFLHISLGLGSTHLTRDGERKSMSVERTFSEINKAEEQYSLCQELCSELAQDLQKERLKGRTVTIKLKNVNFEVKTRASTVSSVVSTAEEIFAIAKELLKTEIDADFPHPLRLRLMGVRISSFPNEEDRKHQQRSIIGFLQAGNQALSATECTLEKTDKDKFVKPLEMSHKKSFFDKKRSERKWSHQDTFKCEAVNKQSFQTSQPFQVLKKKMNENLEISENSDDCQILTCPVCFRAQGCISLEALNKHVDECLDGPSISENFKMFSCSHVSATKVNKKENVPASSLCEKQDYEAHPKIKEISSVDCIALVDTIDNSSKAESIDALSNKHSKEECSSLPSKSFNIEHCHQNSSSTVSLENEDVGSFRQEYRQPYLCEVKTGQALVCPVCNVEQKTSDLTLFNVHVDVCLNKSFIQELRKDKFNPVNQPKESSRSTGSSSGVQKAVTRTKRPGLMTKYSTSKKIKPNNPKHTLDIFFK
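Kinetic fluorescence screen: compound preincubated 15 min RT with 10 nM enzyme; 50 nM substrate (final) initiates; reads at 0/10 min.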
L3MBTL1 inh: inhibitors of human L3MBTL1 | actives 0.66% (n = 230,000) | AlphaScreen L3MBTL1–H3K9me1 peptide binding | Q9Y468 | Potency, µM (doses to about 57.1 µM), without a hit: at the highest dose activity, negative = inhibition, hits mostly inhibitors; further: on the % scale 0 is the no-effect control and ±100 the full control effect; nearly all actives have a fitted effect of over 60% in size
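L3MBTL1 (50 nM) pre-complexed 30 min with biotinylated H3(1-15)K9me1 peptide (75 nM), then compounds added for 30 min at room temperature; AlphaScreen streptavidin donor/nickel chelate acceptor beads (10 ug/mL final) read after 30 min dark incubation.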
POLB inh: inhibitors of human DNA polymerase beta; Pol beta primer extension/strand displacement, fluorescence kinetic; Potency, µM (titrated, usually from 114 µM), inactives show top-dose activity change, negative = inhibition, most hits filed as inhibitors; actives 1.3% (n = 340,000); AID 485314; further: on the % scale 0 is the no-effect control and ±100 the full control effect
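Curves were derived by four-parameter Hill fits of normalized qHTS data. The kinetic fluorescent primer-extension read was taken at 0 and 10 min after 50 nM substrate, following a 15 min room-temperature preincubation of 10 nM enzyme with compounds.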
APEX1 inh: blocks human APE1 abasic DNA cleavage. Potency, µM (top dose mostly 65.8 µM), without a hit: at the highest dose activity change, negative = inhibition, most hits filed as inhibitors. actives 0.35% (n = 350,000). recombinant APE1, TAMRA/BHQ-2 abasic DNA cleavage fluorescence. AID 2517;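 further: plate controls were vehicle for no effect and reference inhibitor for full effect; nearly all actives have a fitted effect of over 55% in size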
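Endonuclease cleavage of a quenched abasic-site DNA duplex (50 nM) by APE1 (0.75 nM) was tracked by TAMRA dequenching. Compounds were preincubated with enzyme 15 min at room temperature; data normalized to buffer-only and DMSO wells plus NSC13755 control.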
Pol eta inh: DNA polymerase eta (human) inhibition. Q9Y253. recombinant Pol eta, fluorescent DNA replication assay. Potency, µM (doses to about 114 µM), without a hit: top-dose activity change, negative = inhibition, usual class: inhibitors. actives 1.2% (n = 390,000). AID 588591; further: on the % scale 0 is the no-effect control and ±100 the full control effect
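Fluorescent replication assay: 50 nM final substrate added after a 15 min room-temperature compound preincubation with 10 nM enzyme. Signal taken at 0 min and again at 10 min.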
Pol iota inh: inhibitors of human DNA polymerase iota. Q9UNA4. Pol iota fluorescent replication assay, 10 min. Potency, µM (top dose mostly 115 µM), inactives show at the top dose activity, negative = inhibition, hits mostly inhibitors. actives 1% (n = 390,000)
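Pol iota at 10 nM preincubated 15 min with compounds at room temperature; reaction started with fluorescent substrate, 50 nM final. Fluorescence read kinetically at 0 and 10 min; buffer-only wells as negative control.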
TbPGK inh: TbPGK inhibition, hit validation | shares compounds with POLK inh | TbPGK coupled GAPDH assay, Kinase-Glo luminescence | Potency, µM (highest dose often 57.5 µM), without a hit: at the top dose activity change, negative = inhibition, actives largely listed as inhibitors | actives 79% (n = 500) | AID 686980; further: on the % scale 0 is the no-effect control and ±100 the full control effect; nearly all actives have a fitted effect of over 65% in size
Pol iota confirm: Human Pol iota inhibitor confirmatory assay | Pol iota primer extension, TAMRA/BHQ fluorescence | actives 77% (n = 1,500) | Potency, µM, hits mostly inhibitors | AID 720496 | shares compounds with POLK inh
Active calls of the source: *; [ ] = another dose, or the depositor's remark. The call rests on the fitted dose curve; in most records, active means well fitted curve in the direction sought with a large enough effect; inconclusive means small, poorly fitted or top-dose-only effect, or another doubt; inactive means no such curve, though single readings can be large; an effect the other way counts as inactive or inconclusive. Potency means the concentration at half of the fitted maximal effect.

How did CC(C)CCNC(=O)CN(Cc1ccco1)C(=O)c1snc(C(N)=O)c1N do in these assays?
POLK inh: -1%; L3MBTL1 inh: 10%; POLB inh: 37%; APEX1 inh: 12%; Pol eta inh: 8%; Pol iota inh: 63%

How did Cc1ccc(N(Cc2cccs2)C(=O)c2ccc(OC(C)C)cc2)cc1 do in these assays?
POLK inh: -18%; POLB inh: 5%; Pol eta inh: -16%; Pol iota inh: 15%

What do the screens show for `Cn1c(SCC(=O)NC(=O)Cc2ccccc2)nnc1-c1ccc(F)cc1`?
POLK inh: -16%; L3MBTL1 inh: 7%; APEX1 inh: 32%; Pol eta inh: -16%; Pol iota inh: 12%

What do the screens show for `COc1ccc(CN2CCn3ncc(C(=O)Nc4ccccc4)c3C2=O)cc1`?
POLK inh: -5%; L3MBTL1 inh: 3%; POLB inh: 2%; APEX1 inh: -1%; Pol eta inh: -6%; Pol iota inh: 11%

Results for CCN(CC)C(=S)S ?
POLK inh: 3%[19.4 µM]

How did CCN(CC)c1ccc(C=Nc2ccc(C)cc2C)c(O)c1 do in these assays?
POLK inh: 6%; L3MBTL1 inh: 10%; POLB inh: 3%; APEX1 inh: -1%; Pol eta inh: -19%; Pol iota inh: 63%

What do the screens show for `CC1CCN(C(=O)COC(=O)c2ccccc2NCCO)CC1`?
Pol eta inh: 0%

What do the screens show for `N#CNc1nc(O)cc(=O)[nH]1`?
POLK inh: 79µM*; L3MBTL1 inh: inconclusive; POLB inh: -26%; APEX1 inh: 1%; Pol eta inh: inconclusive; Pol iota inh: inconclusive; TbPGK inh: inconclusive

Results for CN(C)c1ccc(C=c2c3ccccc3n3c2c2ccccc2[n+]3C)cc1 ?
POLK inh: -19%; Pol eta inh: inconclusive; Pol iota inh: inconclusive

What do the screens show for `O=[N+]([O-])c1cc(-c2ccccc2)cc([N+](=O)[O-])c1O`?
POLK inh: -11%; Pol eta inh: -8%; Pol iota inh: 0%

What do the screens show for `CN(CC(=O)Nc1ccc(Cl)cc1)C(=O)c1cccc(S(=O)(=O)NCc2ccccc2)c1`?
POLK inh: -29%; POLB inh: -7%; APEX1 inh: -4%; Pol eta inh: -9%; Pol iota inh: -1%

Results for c1ccc2nc(-c3nc4ccccc4o3)ccc2c1 ?
POLK inh: -11%; L3MBTL1 inh: -6%; POLB inh: 0%; APEX1 inh: 1%; Pol eta inh: -3%; Pol iota inh: 16%; TbPGK inh: 18µM*

What do the screens show for `Cc1nc2ccc(C(=O)OC(C)C(=O)c3c(C)[nH]c4ccccc34)cc2nc1C` (stereo not drawn)?
POLK inh: -14%; Pol iota inh: 13%

Results for O=C(COC(=O)CCC(=O)c1ccc(F)cc1)NCc1ccc(Cl)cc1 ?
POLK inh: -11%; L3MBTL1 inh: -1%; APEX1 inh: 10%; Pol eta inh: -6%; Pol iota inh: -9%

What do the screens show for `CCN(CC)CCOc1ccc2c(c1)C(=NO)c1cc(OCCN(CC)CC)ccc1-2`?
POLK inh: inconclusive; L3MBTL1 inh: -3%; POLB inh: 40µM*; APEX1 inh: -15%; Pol eta inh: inconclusive; Pol iota inh: 20µM*; Pol iota confirm: 75*

What do the screens show for `Cc1ccc(S(=O)(=O)NCCSCc2ccco2)cc1`?
POLK inh: -5%; L3MBTL1 inh: -11%; POLB inh: -10%; APEX1 inh: 10%; Pol eta inh: -5%; Pol iota inh: -8%

Results for COCCOc1ccc(C(F)(F)F)cc1NC(=O)CN1C(=O)NC2(CCc3ccccc32)C1=O (stereo not drawn) ?
POLK inh: -14%; L3MBTL1 inh: 4%; APEX1 inh: -4%; Pol eta inh: -27%; Pol iota inh: 51%

Results for C[C@@H]1O[C@@H](O[C@@H]2[C@@H](O)[C@H](OCCc3ccc(O)c(O)c3)O[C@H](CO)[C@H]2OC(=O)/C=C/c2ccc(O)c(O)c2)[C@H](O)[C@H](O)[C@H]1O ?
POLK inh: 22µM*; L3MBTL1 inh: inconclusive; APEX1 inh: 8%; Pol eta inh: -5%; Pol iota inh: inconclusive; Pol iota confirm: 21*

What do the screens show for `CCCc1cc(=O)oc2cc(OCC(=O)Nc3ccc(S(N)(=O)=O)cc3)ccc12`?
POLK inh: 40µM*; POLB inh: 89µM*; APEX1 inh: inconclusive; Pol eta inh: 10µM*; Pol iota inh: 5µM*; Pol iota confirm: 38*

What do the screens show for `N/C(=N/OC(=O)c1ccccc1Cl)c1nonc1N`?
POLK inh: -3%; POLB inh: 37%; APEX1 inh: 9%; Pol eta inh: -7%; Pol iota inh: 27%; TbPGK inh: 12µM*

Results for COc1ccccc1C(=O)Nc1nc2ccccc2s1 ?
POLK inh: 14%; L3MBTL1 inh: 34%[2.29 µM]; POLB inh: -27%; APEX1 inh: -9%; Pol eta inh: -5%; Pol iota inh: inconclusive; TbPGK inh: 16µM*

What do the screens show for `Cc1cc(=O)oc2cc(OCC(=O)N/N=C/c3ccccc3O)ccc12`?
POLK inh: -8%; POLB inh: 3.2µM*; APEX1 inh: 23%; Pol eta inh: 18µM*; Pol iota inh: 29%; Pol iota confirm: inconclusive

How did Cc1c(C(=O)N2CCC2)oc2ccc(Cl)cc12 do in these assays?
POLK inh: -2%; L3MBTL1 inh: 5%; APEX1 inh: -11%; Pol eta inh: -5%; Pol iota inh: 99%

Results for COc1ccccc1-c1nc(-c2ccccn2)no1 ?
POLK inh: 11%; POLB inh: 20%; APEX1 inh: 0%; Pol eta inh: -15%; Pol iota inh: -1%; TbPGK inh: 18µM*

Results for CCCCCCC1CC(=CN(C)C)C(=O)O1 (stereo not drawn) ?
Pol eta inh: -27%

What do the screens show for `O=C(Cn1c2ccccc2c(=O)c2ccccc21)N/N=C/c1cc([N+](=O)[O-])ccc1N1CCCCCC1`?
POLK inh: -7%; L3MBTL1 inh: 2%; POLB inh: 2.5µM*; APEX1 inh: -4%; Pol eta inh: 2.8µM*; Pol iota inh: 45%; Pol iota confirm: inconclusive
